The text below walks through data of PubChem BioAssay (Tox21).

Inconclusive results are not listed. Values without a mark were called inactive. The source made the active and inactive calls. The call rests on the fitted dose curve.
On the % scale 0 is the no-effect control and ±100 the full control effect; potency means the concentration at half of the fitted maximal effect.

The nature of this test: p53 small molecule agonists, cell-based qHTS assay: qHTS cell viability counter screen (AID 1963581). Further: nearly all actives have a fitted effect of over 45% in size. As to conditions: p53RE-bla HCT-116 viability, ATP luminescence, 16 h; series mostly up to 66 µM; activity change, negative = cytotoxicity: at the top concentration. The source says: National Center for Advancing Translational Sciences [NCATS]
Division of Preclinical Innovation [DPI]
U.S. Environmental Protection Agency [EPA]
National Institutes of Environmental Health Sciences [NIEHS]
National Toxicology Program [NTP]
U.S. Food and Drug Administration [FDA]
p53, a tumor suppressor protein, is activated following cellular insult, including DNA damage and other cellular stresses. The activation of p53 regulates cell fate by inducing DNA repair, cell cycle arrest, apoptosis, or cellular senescence. The activation of p53, therefore, is a good indicator of DNA damage and other cellular stresses. The CellSensor p53RE-bla HCT-116 cell line (Invitrogen) contains a stably integrated beta-lactamase reporter gene under control of the p53 response elements. The activation of the reporter gene under culture conditions can be detected by fluorescence intensity. This cell line was used to screen the Tox21 compound library in a 1536-well plate format and to identify agonists that activate the p53 signaling pathway. The cytotoxicity of the Tox21 compound library against the p53 RE-bla HCT-116 cell line was tested in parallel by measuring the intra cellular ATP content in the same wells.
Tox21 Assay Protocol Summary:
The p53RE-bla cells were dispensed at 4,000 cells/5 ul/well in 1536-well black wall/clear bottom plates using a Multidrop dispenser. After the assay plates were incubated at a 37 C/5% CO2 incubator for 5 hours, 23 nL of compounds dissolved in DMSO, positive controls or DMSO only was transferred to the assay plate by a pin tool. The plates were incubated at 37 C for 16 hours. After 1 uL of LiveBLAzerTM B/G FRET substrate was added using a Flying Reagent Dispenser, the plates were incubated at room temperature for 2 hours, and fluorescence intensity was measured by an Envision plate reader. For cell viability readout that measures cytotoxicity, 4 ul/well of CellTiter-Glo reagent was added into the assay plates using a Flying Reagent Dispenser. After 30 min incubation at room temperature, the luminescence intensity in the plates was measured using a ViewLux plate reader.
Background: qHTS replaces the single test concentration by a dilution series.
Regarding `CC(COCC(C)OC(=O)c1ccccc1)OC(=O)c1ccccc1` (stereo not given), the Potency entry was “inactive”.
Regarding `O=c1[nH]c2ccccc2c(=O)n1CCCl`, the “activity change, negative = cytotoxicity” value is -13.3% [at 30.3 µM].
On the same count and under the same terms, to `O=C(CCN1CCN(CCO)CC1)N1c2ccccc2Sc2ccc(C(F)(F)F)cc21` belongs -18.3% [at 30.3 µM]; to `CC(C)CCO`, -3.72%; to `CCCC(=O)CC`, 18.4%.
On the same count and under the same terms, the value for `C1CCC2OC2C1` (stereo not given) was 2.51%.
As for `CCC(COC(=O)CCS)(COC(=O)CCS)COC(=O)CCS`, the “activity change, negative = cytotoxicity” value is -0.59%.
On the same count and under the same terms, to `CCCCCCCOC(=O)c1ccccc1C(=O)OCCCCCCC` belongs -7.65%; to `NNS(=O)(=O)c1ccc(Oc2ccc(S(=O)(=O)NN)cc2)cc1`, -9.8%.
Regarding `COc1ccccc1NC(=O)CC(C)=O`, the Potency result was “inactive”.
As for `NCCOCCN`, the “activity change, negative = cytotoxicity” value is -4.84%.
For `CC(=O)OCCC1CCCCC1`, the “activity change, negative = cytotoxicity” value was -14.1%.
Take `COc1ccc2cc3[n+](cc2c1OC)CCc1cc2c(cc1-3)OCO2`: the Potency result is “inactive”.
On the same count and under the same terms, the value for `C[C@]12CC[C@@H]3c4ccc(O)cc4CC[C@H]3[C@@H]1CCC2=O` was “inactive”.
As to `C[C@H]1C[C@H](O)c2ccsc2S1(=O)=O`, the “activity change, negative = cytotoxicity” value was 1.88% [at 30.3 µM].
On to `OC1OC[C@@H](O)[C@H](O)[C@H]1O` (stereo not given in full), for which the “activity change, negative = cytotoxicity” value is -7.45%.
Consider `COC(=O)c1c(Cl)c(Cl)c(C(=O)OC)c(Cl)c1Cl`, for which the Potency result was “inactive”.
Take `CCN(Cc1cccc(S(=O)(=O)O)c1)c1ccccc1`: the “activity change, negative = cytotoxicity” value is 4.4%.
The same measure, in the same setting: to `NC(=O)Nc1ccc(Cl)cc1` belongs 6.73%.
`O=S(=O)(O)c1ccc(N=Nc2c(O)ccc3cc(S(=O)(=O)O)ccc23)cc1`: the Potency result was “inactive”.
On to `CCN(CC)CCNC(=O)c1ccc(NC(C)=O)cc1`, for which the “activity change, negative = cytotoxicity” value is -3.85% [at 30.3 µM].
As for `CC/C=C\C/C=C\C/C=C\CCCCCCCC(=O)O`, the Potency result is “inactive”.
Same read-out and setting: to `NC[C@H](O)c1ccc(O)c(O)c1` belongs “inactive”.
For the molecule `CCOC(=O)CN`, the “activity change, negative = cytotoxicity” value was -3.63%.
Turning to `CCC(C)CO` (stereo not given), the Potency entry is “inactive”.
The same measure, in the same setting: the value for `Nc1ccc(Cl)c(N)c1` was “inactive”.
Take `C=CCCCCCCCCO`: the “activity change, negative = cytotoxicity” value is 2.49%.
The same measure, in the same setting: the value for `CCCCCCCCCCCC(=O)OCC(C)OC(=O)CCCCC(=O)O` (stereo not given) was -1.14% [at 30.3 µM]; that for `O=C(O)c1ccccc1-n1cc(C(=O)O)c(=O)c2cc(Nc3c(F)cc(F)cc3Cl)c(Cl)cc21` was 0.791%; that for `O=C(O)c1ccc(CO)o1` was 9.39%.
As to `NCc1cccc(CN)c1`, the “activity change, negative = cytotoxicity” value is -12.2%.
Same read-out and setting: to `Cc1ccc(C(=O)Nc2ccc(S(=O)(=O)O)c3cc(S(=O)(=O)O)cc(S(=O)(=O)O)c23)cc1NC(=O)c1cccc(NC(=O)Nc2cccc(C(=O)Nc3cc(C(=O)Nc4ccc(S(=O)(=O)O)c5cc(S(=O)(=O)O)cc(S(=O)(=O)O)c45)ccc3C)c2)c1` belongs -7.93% [at 30.3 µM]; to `C=CCOCC(CC)(CO)COCC=C`, 5.52%; to `CC(C)(C)OC(=O)c1cccc(N)c1`, 7.46%.
On the same count and under the same terms, to `Cc1ccccc1N=O` belongs 3.02%; to `C=C[Si](OC(=C)C)(OC(=C)C)OC(=C)C`, 22.1%; to `CC(C)(O)C(=O)c1ccc(OCCO)cc1`, -1.12%.
On to `CC(=O)N(CC(O)CO)c1c(I)c(C(=O)NCC(O)CO)c(I)c(C(=O)NCC(O)CO)c1I` (stereo not given), for which the “activity change, negative = cytotoxicity” value was -2.56% [at 30.3 µM].
As for `O=S(=O)(O)CO`, the “activity change, negative = cytotoxicity” value is -0.672%.
With `COc1ccc(CCN2CCC(Nc3nc4ccccc4n3Cc3ccc(F)cc3)CC2)cc1`, the Potency was 13.2 µM (active).
